A short description of test [1]: AP1 Signaling Pathway (AID 357; active = well fitted curve in either direction with a large enough effect, not every such curve was filed as active;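 note: ME-180 reporter cells stimulated with EGF at its EC50 level; % is set by controls: 0 for no effect and ±100 for the full control effect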). The gist of the method: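 A ratiometric CCF4 readout (405 nm excitation; 460 and 530 nm emission) quantified AP-1-driven beta-lactamase in ME-180 cells after 5 h with compound and EC50 EGF; AC50 values were derived for activators and inhibitors.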
Test [2] can be described thus: NFAT Signaling Pathway (AID 444; active = well fitted curve in either direction with a large enough effect, not every such curve was filed as active;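 note: carbachol stimulus at about its EC50 of 1 µM final; % is set by controls: 0 for no effect and ±100 for the full control effect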). To be noted: Jurkat NFAT-bla M1, carbachol, beta-lactamase ratio, 5 h; at 17.2 µM (top of the series) unless noted. Summed up: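 Jurkat cells carrying an NFAT-driven β-lactamase reporter and co-transfected muscarinic M1 receptor were treated with compound plus carbachol (1 uM final, an EC50 level) for 5 h at 37 °C. CCF4 loading followed for 1 h at RT; 460/530 nm ratio gave %activity.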

The target of test [3] is Glucocorticoid receptor (Homo sapiens) (UniProt P04150). The test can be described thus: GR-GFP Redistribution (AID 450;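 active = compounds whose dose series gives a full or clear partial fitted curve of increased nuclear translocation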; note: potency is the fitted concentration of half-maximal effect). To be noted: U2OS GR-GFP nuclear translocation, laser cytometry, 2 h.
Sequence of Glucocorticoid receptor (Homo sapiens) (P04150 whole entry, looked up): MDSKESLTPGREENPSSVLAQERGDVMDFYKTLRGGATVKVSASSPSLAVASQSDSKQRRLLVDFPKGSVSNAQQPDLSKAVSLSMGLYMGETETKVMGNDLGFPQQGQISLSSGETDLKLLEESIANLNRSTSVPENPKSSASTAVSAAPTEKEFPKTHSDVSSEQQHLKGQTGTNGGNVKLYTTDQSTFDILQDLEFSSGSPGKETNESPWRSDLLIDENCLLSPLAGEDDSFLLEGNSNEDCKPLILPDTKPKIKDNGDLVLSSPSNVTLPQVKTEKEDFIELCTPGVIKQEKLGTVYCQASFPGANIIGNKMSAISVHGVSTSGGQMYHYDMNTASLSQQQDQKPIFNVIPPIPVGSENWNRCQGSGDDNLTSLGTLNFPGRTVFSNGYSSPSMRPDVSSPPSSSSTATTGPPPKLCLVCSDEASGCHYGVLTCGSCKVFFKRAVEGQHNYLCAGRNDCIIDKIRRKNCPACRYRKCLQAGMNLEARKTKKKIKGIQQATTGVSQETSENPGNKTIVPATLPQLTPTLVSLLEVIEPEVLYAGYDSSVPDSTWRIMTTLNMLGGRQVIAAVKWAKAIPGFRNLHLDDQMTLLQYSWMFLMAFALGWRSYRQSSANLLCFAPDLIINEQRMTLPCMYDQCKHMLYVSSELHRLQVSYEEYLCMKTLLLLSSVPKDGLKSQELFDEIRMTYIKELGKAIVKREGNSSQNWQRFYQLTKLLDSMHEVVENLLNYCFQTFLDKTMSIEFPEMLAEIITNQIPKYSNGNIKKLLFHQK
Test [4] has the same target. The test can be described thus: GR-EFC Redistribution (AID 451; calls by dose curve; note: potency is the fitted concentration of half-maximal effect). The settings on record: CHO-K1 GR-EFC translocation, beta-gal luminescence, 2 h. The gist of the method:
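CHO-K1 cells stably expressing nuclear-localized β-gal enzyme acceptor and GR fused C-terminally to the enzyme donor fragment; ligand-driven nuclear translocation restores β-gal by complementation. Compounds titrated up to 46 uM final, 2 h at 37 °C; luminescence read.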

The target in test [5] is Mitogen-activated protein kinase 10 (Mus musculus) (UniProt Q61831). Nature of the test: JNK3 AlphaScreen Assay (AID 530; active = well fitted curve in either direction with a large enough effect, not every such curve was filed as active;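 note: kinase came from lysate of stimulated human HepG2 cells; signal reports phosphorylation of biotinylated GST-cJun 1-79 at Ser73 with 10 µM ATP; % is set by controls: 0 for no effect and ±100 for the full control effect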). The gist of the method: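 Phosphorylation of biotinylated GST-cJun(1-79) at Ser73 is measured by AlphaScreen proximity luminescence. Enzyme is JNK3 in HepG2 lysates activated with interleukin-1beta and tumor necrosis factor alpha; ATP is 10 uM final.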

Test [6] addresses 3',5'-cyclic-AMP phosphodiesterase 4B (Homo sapiens) (UniProt Q07343). The test can be described thus: qHTS Assay for Inhibitors of PDE-IV (AID 607; active = well fitted activation curve with a large enough effect in the main read-out, with a control signal flat, not every such curve was filed as active; note: % of control where 0% means no effect). The gist of the method:
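Live HEK293 cells with a modified cyclic nucleotide-gated (CNG) channel report intracellular cAMP via membrane-potential dye fluorescence (ex 535/em 590 nm). Endogenous PDE-IV was targeted. Compounds were tested at up to 22.9 uM final; RO 20-1724 100 uM served as control.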
(In general: Quantitative high-throughput screening tests each substance at several concentrations.)

A short description of test [7]: qHTS Assay for Lipid Storage Modulators (AID 1519; calls by dose curve). The settings on record: Drosophila S3 cells, BODIPY lipid droplet/cell ratio, laser cytometry, cells loaded with oleic acid; for activity change, negative = inhibition: at 25.7 µM (top of the series). Summed up: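 Cells seeded at 5,000 per well were treated with compounds over a concentration series and loaded with oleic acid (400 uM, as added). Lipid droplet fluorescence (488 nm excitation, 500-530 nm channel) was read by laser-scanning cytometry and normalized to 20 uM Triacsin C.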

Test [8] deals with Ubiquitin carboxyl-terminal hydrolase 1 (Homo sapiens) (UniProt O94782). Nature of the test: Inhibitors of USP1/UAF1: Pilot qHTS (AID 504865).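 Note: rhodamine fluorescence freed from ubiquitin-rhodamine substrate followed over time; top concentration of the series differs between compounds; % is set by controls: 0 for no effect and ±100 for the full control effect; nearly all actives have a fitted effect of over 35% in size.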 Summed up: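 Kinetic fluorescence assay: 1nM USP1/UAF1, 15 min compound preincubation, then 150nM Ub-Rho; 480/540 nm.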
Sequence of Ubiquitin carboxyl-terminal hydrolase 1 (Homo sapiens) (O94782 whole entry, looked up): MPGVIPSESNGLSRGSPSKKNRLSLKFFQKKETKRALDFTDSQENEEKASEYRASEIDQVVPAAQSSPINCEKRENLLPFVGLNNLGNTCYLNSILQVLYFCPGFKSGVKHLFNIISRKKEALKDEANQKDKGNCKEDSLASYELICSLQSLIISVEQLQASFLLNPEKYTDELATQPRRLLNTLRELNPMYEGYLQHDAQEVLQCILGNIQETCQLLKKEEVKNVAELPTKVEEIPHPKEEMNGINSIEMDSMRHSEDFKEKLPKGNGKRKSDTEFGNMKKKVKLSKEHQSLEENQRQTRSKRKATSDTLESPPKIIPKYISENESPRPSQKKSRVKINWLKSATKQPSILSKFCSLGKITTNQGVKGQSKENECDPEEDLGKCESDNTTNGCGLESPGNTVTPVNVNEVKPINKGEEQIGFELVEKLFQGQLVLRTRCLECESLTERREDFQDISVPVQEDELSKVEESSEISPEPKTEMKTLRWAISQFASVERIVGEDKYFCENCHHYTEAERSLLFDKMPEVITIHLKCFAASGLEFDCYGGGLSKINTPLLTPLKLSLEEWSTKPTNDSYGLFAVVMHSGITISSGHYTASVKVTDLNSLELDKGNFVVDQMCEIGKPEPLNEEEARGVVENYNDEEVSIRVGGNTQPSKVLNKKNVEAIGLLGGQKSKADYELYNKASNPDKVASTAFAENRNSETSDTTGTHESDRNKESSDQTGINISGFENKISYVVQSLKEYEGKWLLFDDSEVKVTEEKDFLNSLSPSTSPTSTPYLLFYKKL
A short description of test [9]: Stat Signaling Pathway (AID 446; active = well fitted curve in either direction with a large enough effect, not every such curve was filed as active;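 note: ME-180 cervical cancer cells given 40 pM IL-6 alongside compound; SIE-controlled beta-lactamase reporter measured as 460/530 nm FRET emission ratio; % is set by controls: 0 for no effect and ±100 for the full control effect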). The gist of the method: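 Overnight-plated ME-180 cells bearing a STAT Inducible Element beta-lactamase reporter; 5 h co-exposure to compound and 40 pM IL-6; values normalized to 300 pM IL-6 and 125 nM JAK inhibitor controls.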
The target in test [10] is ATP-dependent 6-phosphofructokinase (Trypanosoma brucei brucei) (UniProt O15648). The test can be described thus: qHTS Assay to Find Inhibitors of T. brucei phosphofructokinase: hit validation (AID 492961). Summed up: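 Reaction: 0.1 M triethanolamine pH 8.0, 5 mM MgCl2, F6P 0.5 mM, ATP 0.1 mM, PFK 1.25 nM, 45 min RT. Read-out: ADP-Glo luminescence. Analysis: concentration-response fits, classed by r2 and efficacy.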
Sequence of ATP-dependent 6-phosphofructokinase (Trypanosoma brucei brucei) (O15648 whole entry, looked up): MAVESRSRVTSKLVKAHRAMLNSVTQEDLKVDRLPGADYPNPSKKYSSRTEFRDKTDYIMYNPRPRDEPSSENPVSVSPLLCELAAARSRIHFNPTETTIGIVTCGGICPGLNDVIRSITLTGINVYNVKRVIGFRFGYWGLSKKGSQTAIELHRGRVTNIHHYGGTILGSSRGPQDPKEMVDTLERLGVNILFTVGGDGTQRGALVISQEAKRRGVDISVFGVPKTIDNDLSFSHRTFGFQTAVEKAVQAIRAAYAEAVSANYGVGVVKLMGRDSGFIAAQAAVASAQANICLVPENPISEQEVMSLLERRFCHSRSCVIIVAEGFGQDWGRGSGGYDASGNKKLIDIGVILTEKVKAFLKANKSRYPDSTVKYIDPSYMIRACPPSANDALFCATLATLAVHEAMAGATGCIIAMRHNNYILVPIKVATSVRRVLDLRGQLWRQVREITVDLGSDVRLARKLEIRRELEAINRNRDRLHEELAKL

Test [11] addresses Luciferin 4-monooxygenase (Photinus pyralis) (UniProt P08659). Nature of the test: Biochemical firefly luciferase enzyme assay for NPC (AID 624030).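 Note: purified P. pyralis luciferase at 10 nM with luciferin and ATP substrate; 0% = DMSO and -100% = full luciferase inhibition by PTC124 control; nearly all actives have a fitted effect of over 70% in size.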 Summed up:
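Counter-screen for direct inhibition of the luciferase enzyme by approved-drug library compounds, run at 10 nM enzyme in 50 mM Tris acetate (final). Luminescence was read within 5 min of enzyme-buffer addition and normalized to PTC124 versus DMSO (0%).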

The test system of a further test is C2A. The test can be described thus: qHTS profiling for inhibitors of Plasmodium falciparum proliferation (AID 504749).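 For activity, negative = inhibition: 0% = DMSO vehicle and full inhibition = artemisinin control.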 Note: nearly all actives have a fitted effect of over 60% in size. Note: potency is the fitted concentration of half-maximal effect. The settings on record: P. falciparum in erythrocytes, SYBR Green DNA, 72 h; series mostly up to 12.8 µM. The gist of the method:
(§1)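 Quantitative HTS: compounds pinned into medium, infected erythrocytes added (0.3% parasitemia, 2.5% hematocrit), 72 h culture at 37 C under 5% CO2. Saponin/Triton lysis with SYBR Green I, overnight RT, then fluorescence read.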

The subject of a further test is CP252. The description is as above. To be noted: P. falciparum in erythrocytes, SYBR Green DNA, 72 h; series mostly up to 12.8 µM. The gist of the method: as §1
The subject of another test is HB3. The description is as above. The settings on record: P. falciparum in erythrocytes, SYBR Green DNA, 72 h; series mostly up to 12.8 µM. Summed up:
as §1

In another test the test system is SC27B. The test is described as above. To be noted: P. falciparum in erythrocytes, SYBR Green DNA, 72 h; series mostly up to 12.8 µM. Summed up: as §1
Test in test [12]: as above
The settings on record: P. falciparum in erythrocytes, SYBR Green DNA, 72 h, at 12.8 µM (top of the series). Summed up: as §1

Another test relates to CP217. Described as above. To be noted: P. falciparum in erythrocytes, SYBR Green DNA, 72 h; series mostly up to 12.8 µM. The gist of the method:
as §1

The test system of another test is CP238. Described as above. The settings on record: P. falciparum in erythrocytes, SYBR Green DNA, 72 h; series mostly up to 12.8 µM. The gist of the method:
as §1

A further test concerns CP250. The description is as above. To be noted: P. falciparum in erythrocytes, SYBR Green DNA, 72 h; series mostly up to 12.8 µM. Summed up:
as §1

The test system of another test is FAB9. The test is described as above. To be noted: P. falciparum in erythrocytes, SYBR Green DNA, 72 h; series mostly up to 12.8 µM. Summed up:
as §1

[13] abbreviates: measured here: cell count channel max response.
Setting [14] is: measured here: lipid channel max response.

Results filed as inconclusive are left out. The source made the active and inactive calls. Unless noted, calls come from the whole dose curve; as a rule, active = well fitted curve in the direction sought with a large enough effect; inconclusive = small, poorly fitted or top-dose-only effect, or another doubt; inactive = no such curve, though single readings can be large; an effect the other way counts as inactive or inconclusive. Some results are limits rather than exact numbers.

Sequence of Luciferin 4-monooxygenase (Photinus pyralis) (P08659 whole entry, looked up): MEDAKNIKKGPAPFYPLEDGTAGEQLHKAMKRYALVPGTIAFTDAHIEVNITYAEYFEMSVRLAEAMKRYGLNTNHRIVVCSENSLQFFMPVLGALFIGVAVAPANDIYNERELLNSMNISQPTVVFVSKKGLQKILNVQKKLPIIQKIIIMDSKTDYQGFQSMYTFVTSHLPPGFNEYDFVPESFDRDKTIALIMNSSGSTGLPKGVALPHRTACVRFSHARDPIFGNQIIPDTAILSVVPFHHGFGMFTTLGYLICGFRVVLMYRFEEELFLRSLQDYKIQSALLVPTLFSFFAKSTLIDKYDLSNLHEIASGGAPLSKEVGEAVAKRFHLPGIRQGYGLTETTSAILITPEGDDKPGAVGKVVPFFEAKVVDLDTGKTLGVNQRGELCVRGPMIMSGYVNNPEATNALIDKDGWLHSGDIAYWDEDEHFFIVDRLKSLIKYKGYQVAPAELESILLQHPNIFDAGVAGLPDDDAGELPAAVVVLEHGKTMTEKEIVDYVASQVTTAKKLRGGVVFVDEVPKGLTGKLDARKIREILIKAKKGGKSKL
Sequence of 3',5'-cyclic-AMP phosphodiesterase 4B (Homo sapiens) (Q07343 whole entry, looked up): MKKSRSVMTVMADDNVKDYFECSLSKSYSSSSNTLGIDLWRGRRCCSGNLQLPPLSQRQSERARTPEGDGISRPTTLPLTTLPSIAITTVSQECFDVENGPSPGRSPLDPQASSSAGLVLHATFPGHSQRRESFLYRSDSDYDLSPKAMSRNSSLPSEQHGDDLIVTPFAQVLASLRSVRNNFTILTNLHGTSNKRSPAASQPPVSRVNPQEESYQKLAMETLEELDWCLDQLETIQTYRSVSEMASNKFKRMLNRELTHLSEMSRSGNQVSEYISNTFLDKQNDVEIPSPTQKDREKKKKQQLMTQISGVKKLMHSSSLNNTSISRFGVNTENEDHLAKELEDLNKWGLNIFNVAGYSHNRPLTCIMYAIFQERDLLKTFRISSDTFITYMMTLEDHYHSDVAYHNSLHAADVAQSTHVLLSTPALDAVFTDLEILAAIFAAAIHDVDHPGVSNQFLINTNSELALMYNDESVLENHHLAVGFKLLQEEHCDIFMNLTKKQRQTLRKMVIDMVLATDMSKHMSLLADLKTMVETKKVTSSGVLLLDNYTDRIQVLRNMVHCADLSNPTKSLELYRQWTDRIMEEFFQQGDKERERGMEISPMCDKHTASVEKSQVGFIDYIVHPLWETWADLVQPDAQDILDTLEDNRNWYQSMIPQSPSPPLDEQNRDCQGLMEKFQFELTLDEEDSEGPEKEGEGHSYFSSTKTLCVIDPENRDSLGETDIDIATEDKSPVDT

Regarding `C[C@@]12CCC(=O)C[C@@H]1CC(=O)[C@H]1[C@H]3CCC[C@]3(C)C(=O)C[C@@H]12` (tested in a mixture with another compound), the outcome in test [1] and in test [6] was inactive. The results for the activity change, negative = inhibition in test [2] and in test [7] were -7.43% (inactive) and 0.558% (inactive), respectively. The Potency in [3] and in test [4] was > 20.6 µM (inactive) each time. Further, the Potency result in test [5] and in test [8] was “inactive” each time. The max response was 2.78% in test [7] (setting [13]) and 4.64% in [7] (setting [14]).

Regarding `CC[C@]1(c2ccccc2)NC(=O)N(C)C1=O`, the outcome in test [1] and in test [9] was inactive. Further, the activity change, negative = inhibition is -14.9% (inactive) in [2] and 0.43% (inactive) in test [7]. Further, the Potency entry in [5] and in [8] was “inactive” throughout. Further, the max response in test [7] (setting [13]) was determined as 11.1%; in [7] (setting [14]), 11.3%.

`C[C@H](NCCC(c1ccccc1)c1ccccc1)c1ccccc1`: the call in [1] and in test [9] was inactive. The Potency in test [3] and in test [4] was > 20.6 µM (inactive) in each case. Besides, the Potency entry in test [5] and in test [8] was “inactive” in each case. Besides, in [7], the activity change, negative = inhibition is -3.52% (inactive). For the same molecule, the max response in test [7] (setting [13]) was -21.2%; in test [7] (setting [14]), -22.3%.

In the case of `C[C@@H](CNC1CCCCC1)OC(=O)c1ccccc1`, the call in test [1], in [6] and in [10] was inactive. In addition, the Potency in test [3] is > 20.6 µM (inactive); in test [4], > 20.6 µM (inactive); with HB3, 3.98 µM (active); in the test with SC27B, 3.55 µM (active). Moreover, the Potency entry (in [5]; in [8]; in test [11]; in the test with C2A; with CP252) was “inactive” in each case. Moreover, in [7], the activity change, negative = inhibition was -3.84% (inactive). The max response in test [7] (setting [13]) is -16.8%; in [7] (setting [14]) it was -19.5%.

Take `CC1(C)[C@@H](OC(=O)CCC(=O)O)CC[C@@]2(C)[C@H]1CC[C@@]1(C)[C@H]2C(=O)C=C2[C@H]3C[C@](C)(C(=O)O)CC[C@]3(C)CC[C@@]21C`: the call in test [1], in test [9], in [6] and in test [10] was inactive. Besides, the Potency in test [3] and in test [4] was > 20.6 µM (inactive) each time. In addition, the Potency entry (in test [5]; in test [8]; in test [11]; in the test on C2A; with CP217; with CP238) was “inactive” in each case. The Potency entry with CP250, in the test on CP252, with FAB9, in the test with HB3 and with SC27B was “inactive” each time. Besides, the activity change, negative = inhibition in test [7] was -0.623% (inactive). In addition, the max response in [7] (setting [13]) was -1.7%; in [7] (setting [14]), -2.85%. In addition, the activity, negative = inhibition in test [12] (parasite line A) is -5.96% (inactive); in test [12] (parasite line B), 13.4% (inactive).

Consider `OCCOCCN1CCN([C@@H](c2ccccc2)c2ccc(Cl)cc2)CC1`, for which the molecule was called inactive in [1], in [9] and in test [6]. Moreover, the Potency entry in [5] and in test [8] was “inactive” each time. Also, the activity change, negative = inhibition in test [7] was -0.885% (inactive). Besides, the figures for the max response in [7] (setting [13]) and in test [7] (setting [14]) were 8.41% and 6.93%, respectively.

With `Cc1cccc(CN2CCN([C@@H](c3ccccc3)c3ccc(Cl)cc3)CC2)c1`, the molecule was called inactive in test [1], in test [9], in test [6] and in test [10]. Also, the Potency in [3] and in test [4] was > 20.6 µM (inactive) throughout. Also, the Potency entry (in test [5]; in test [11]; in the test with C2A; in the test with CP238; with CP252; with FAB9) was “inactive” in each case. Moreover, in [7], the activity change, negative = inhibition is -11.4% (inactive). Also, the figures for the max response in test [7] (setting [13]) and in [7] (setting [14]) were -11.7% and -24.7%, respectively.

(Values after PubChem BioAssay (NCATS).)
